Reference: PubChem BioAssay (NCATS)
Records with an inconclusive call do not appear. Where a call stands in place of a potency, no number is given. Calls of active or inactive are those of the source. Unless noted, the call rests on the fitted dose curve; in most records, active means well fitted curve in the direction sought with a large enough effect; inconclusive means small, poorly fitted or top-dose-only effect, or another doubt; inactive means no such curve, though single readings can be large; an effect the other way counts as inactive or inconclusive.

What was measured:
[1] = target: Cytochrome P450 3A4 (Homo sapiens) (UniProt P08684); test: qHTS Assay for Activators of Cytochrome P450 3A4 (AID 885); conditions: recombinant CYP3A4, Luciferin-PPXE luminescence, 60 min; series mostly up to 57.1 µM; further: nearly all actives have a fitted effect of over 65% in size
Cytochrome P450 3A4 (Homo sapiens), sequence (P08684 whole entry, looked up): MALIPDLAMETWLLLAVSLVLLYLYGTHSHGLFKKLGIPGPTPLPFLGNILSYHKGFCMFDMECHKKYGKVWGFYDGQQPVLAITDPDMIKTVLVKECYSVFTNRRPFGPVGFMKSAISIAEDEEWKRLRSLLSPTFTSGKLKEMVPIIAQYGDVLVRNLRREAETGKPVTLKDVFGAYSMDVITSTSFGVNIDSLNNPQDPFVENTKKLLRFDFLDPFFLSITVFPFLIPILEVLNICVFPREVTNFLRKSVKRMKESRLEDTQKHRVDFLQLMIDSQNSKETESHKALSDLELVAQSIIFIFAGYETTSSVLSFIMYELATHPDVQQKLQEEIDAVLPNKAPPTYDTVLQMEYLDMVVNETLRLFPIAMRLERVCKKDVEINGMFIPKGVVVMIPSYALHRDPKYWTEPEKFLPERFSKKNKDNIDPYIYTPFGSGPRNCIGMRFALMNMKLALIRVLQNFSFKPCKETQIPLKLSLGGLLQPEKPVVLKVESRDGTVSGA
Procedure, shortened: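 Human CYP3A4 dealkylates Luciferin-PPXE to luciferin, which luciferase detection converts to light. Substrate was at its KM (25uM), buffer 200mM KPO4, reaction 60 min at RT.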

[2] = Confirmation and Secondary Assay for Modulators of Hemoglobin Beta Chain Splicing at IVS2 654 locus (AID 910); conditions: HeLa EGFP-654 splicing reporter, GFP fluorescence, 48 h; series mostly up to 46.1 µM;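 further: HeLa cells stably carrying EGFP split by mutant beta-globin IVS2-654 intron; per-well total GFP intensity by laser scanning cytometry after 2-day treatment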
Procedure, shortened: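 Readout: per-well total peak green fluorescence (488 nm ex, 500–520 nm em) from objects 5–250 µm, reflecting correct splicing of an EGFP-654 reporter. Compounds were applied for 2 days at 37 °C to overnight-plated HeLa EGFP-654 cells; controls were DMSO and 500 nM IVS2-654 PNA.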

[3] = Confirmation and Secondary Assay for Modulators of Hemoglobin Beta Chain Splicing at IVS2 705 locus (AID 930); conditions: HeLa EGFP-705 splicing reporter, GFP fluorescence, 48 h; series mostly up to 46.1 µM;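 further: HeLa cells stably expressing the EGFP-705 splicing reporter; GFP fluorescence per well restored by corrected splicing of the IVS2-705 intron in EGFP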
Procedure, shortened: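 Per-well GFP, captured at 1 x 8 µm resolution with 488 nm excitation, served as the read-out for HeLa EGFP-705 cells incubated 2 days with test compound versus DMSO.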

[4] = qHTS Assay for Lipid Storage Modulators (AID 1519; calls by dose curve); conditions: Drosophila S3 cells, BODIPY lipid droplet/cell ratio, laser cytometry, cells loaded with oleic acid; for activity change, negative = inhibition: at 57.5 µM (top of the series)
Procedure, shortened: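 Cells seeded at 5,000 per well were treated with compounds over a concentration series and loaded with oleic acid (400 uM, as added). Lipid droplet fluorescence (488 nm excitation, 500-530 nm channel) was read by laser-scanning cytometry and normalized to 20 uM Triacsin C.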

[5] = target: Ubiquitin carboxyl-terminal hydrolase 1 (Homo sapiens) (UniProt O94782); test: Inhibitors of USP1/UAF1: Pilot qHTS (AID 504865); conditions: purified USP1/UAF1, Ub-rhodamine cleavage fluorescence; series mostly up to 114 µM;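 further: rhodamine fluorescence freed from ubiquitin-rhodamine substrate followed over time; top concentration of the series differs between compounds; nearly all actives have a fitted effect of over 35% in size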
Ubiquitin carboxyl-terminal hydrolase 1 (Homo sapiens), sequence (O94782 whole entry, looked up): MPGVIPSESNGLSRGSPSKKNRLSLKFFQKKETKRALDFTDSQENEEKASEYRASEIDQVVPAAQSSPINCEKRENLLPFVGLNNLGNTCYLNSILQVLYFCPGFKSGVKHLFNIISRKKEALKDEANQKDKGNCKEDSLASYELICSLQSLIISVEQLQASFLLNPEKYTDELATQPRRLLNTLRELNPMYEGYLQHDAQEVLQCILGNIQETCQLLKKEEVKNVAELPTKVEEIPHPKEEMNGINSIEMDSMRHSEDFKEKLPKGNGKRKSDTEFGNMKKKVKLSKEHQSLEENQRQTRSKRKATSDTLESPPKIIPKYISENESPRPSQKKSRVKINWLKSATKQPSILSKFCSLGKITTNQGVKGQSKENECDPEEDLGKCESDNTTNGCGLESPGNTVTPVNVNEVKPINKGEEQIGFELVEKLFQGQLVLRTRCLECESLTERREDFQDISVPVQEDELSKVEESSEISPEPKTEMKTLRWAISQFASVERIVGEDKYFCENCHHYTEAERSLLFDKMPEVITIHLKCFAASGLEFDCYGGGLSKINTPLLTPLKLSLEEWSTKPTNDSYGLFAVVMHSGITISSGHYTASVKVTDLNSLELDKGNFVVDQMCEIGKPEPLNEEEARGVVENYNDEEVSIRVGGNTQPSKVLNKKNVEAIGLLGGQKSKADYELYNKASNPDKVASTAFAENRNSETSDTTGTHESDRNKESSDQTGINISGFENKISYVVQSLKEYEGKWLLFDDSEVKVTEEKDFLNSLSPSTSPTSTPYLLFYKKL
Procedure, shortened: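 In 50mM HEPES pH 7.8 containing 0.5mM EDTA, 1mM TCEP, 0.1 mg/ml BSA and 0.01% Tween-20, 1nM USP1/UAF1 is exposed to compound for 15 min, then Ub-Rho (150nM final) is added and fluorescence is read over time.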

[6] = target: DNA dC->dU-editing enzyme APOBEC-3G (Homo sapiens) (UniProt Q9HC16); test: qHTS for inhibitors of Vif-A3G interactions: Validation (AID 588379); conditions: Vif-A3G protein interaction assay; series mostly up to 46.1 µM
DNA dC->dU-editing enzyme APOBEC-3G (Homo sapiens), sequence (Q9HC16 whole entry, looked up): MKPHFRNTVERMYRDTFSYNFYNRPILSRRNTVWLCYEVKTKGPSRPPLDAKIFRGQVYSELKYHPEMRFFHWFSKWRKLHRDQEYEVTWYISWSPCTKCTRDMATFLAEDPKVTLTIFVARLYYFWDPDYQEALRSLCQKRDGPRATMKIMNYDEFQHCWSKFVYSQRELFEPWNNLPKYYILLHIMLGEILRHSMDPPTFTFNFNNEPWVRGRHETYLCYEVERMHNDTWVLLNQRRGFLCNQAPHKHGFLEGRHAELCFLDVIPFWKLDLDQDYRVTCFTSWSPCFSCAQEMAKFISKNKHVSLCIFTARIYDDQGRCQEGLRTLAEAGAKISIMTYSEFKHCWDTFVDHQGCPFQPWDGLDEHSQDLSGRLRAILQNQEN
Procedure, shortened: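 Yellow fluorescence (Ex 488, Em 500-530) of Vif-coexpressing HeLa A3G-eYFP cells, scanned by Acumen cytometer, reports blocked A3G degradation. Cells plated at 700/well overnight at 37 deg C before compound addition, then a further overnight compound incubation at 37 deg C.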

[7] = target: Cytochrome P450 3A4 (Homo sapiens) (UniProt P08684); test: qHTS Assay for Inhibitors and Substrates of Cytochrome P450 3A4 (AID 884); conditions: recombinant CYP3A4, Luciferin-PPXE luminescence; series mostly up to 57.1 µM; further: potency means the concentration at half of the fitted maximal effect; nearly all actives have a fitted effect of over 50% in size
Procedure, shortened: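 Luminescent readout of luciferin produced by CYP3A4 (20 nM) dealkylation of Luciferin-PPXE, 25 uM (its KM). NADPH-driven reaction ran 60 min at RT after 10 min compound preincubation; data scaled to 57 uM ketoconazole as 100% inhibition.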

[8] = measured here: cell count channel max response
[9] = measured here: lipid channel max response

Compound | Potency [1] | Potency [2] | Potency [3] | activity change, negative = inhibition [4] | max response [4, 8] [%] | max response [4, 9] [%] | Potency [5] | outcome [6] | Potency [7]
COc1ccc2c(c1OC)C(=O)O[C@H]2C1c2c(cc3c(c2OC)OCO3)CCN1C (stereo partly drawn) | inactive | inactive | inactive | 8.59% (inactive) | 20.9 | 32.4 | inactive | inactive | –
C[C@H]1C[C@]2(O[C@@H]2C)C(=O)O[C@@H]2CCN(C)C/C=C(/COC(=O)[C@]1(C)O)C2=O | inactive | – | – | -0.98% (inactive) | -19.3 | -21.3 | inactive | inactive | –
COc1cccc2c1CCC1CC(=O)CC[C@@]21C (stereo partly drawn) | inactive | inactive | inactive | 4.57% (inactive) | -12.9 | -5.49 | inactive | – | 15.8 µM (active)
Nc1ccn([C@@H]2O[C@H](CO)[C@@H](OP(=O)(O)O)[C@H]2O)c(=O)n1 | inactive | – | – | 4.4% (inactive) | 7.76 | 8.34 | inactive | inactive | –
